Bioassay records as filed in PubChem BioAssay.
KDM4E inh – inhibitors of human JMJD2E histone demethylase | Potency, µM (highest dose often 57.1 µM), inactives show at the highest dose activity change, negative = inhibition, hits mostly inhibitors | 1.6% of 230,000 active | JMJD2E catalytic domain, FDH-coupled NADH fluorescence (FDH is formaldehyde dehydrogenase);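 also: 0% = wells with enzyme and -100% = buffer wells without enzyme; nearly all actives have a fitted effect of over 50% in size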
Target sequence (B2RXH2 1-337 limits assumed): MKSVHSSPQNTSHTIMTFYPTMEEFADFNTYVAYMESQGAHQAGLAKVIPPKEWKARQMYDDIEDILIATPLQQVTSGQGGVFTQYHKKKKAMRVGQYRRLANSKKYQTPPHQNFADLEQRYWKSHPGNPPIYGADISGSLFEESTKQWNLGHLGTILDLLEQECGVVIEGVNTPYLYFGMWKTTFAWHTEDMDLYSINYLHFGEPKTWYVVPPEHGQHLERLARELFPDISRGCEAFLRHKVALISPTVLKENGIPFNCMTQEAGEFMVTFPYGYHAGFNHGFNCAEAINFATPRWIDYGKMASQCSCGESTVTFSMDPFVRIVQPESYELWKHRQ
TDP1 block – blocks human tyrosyl-DNA phosphodiesterase 1. Q9NUW8. recombinant TDP1, AlphaScreen DNA substrate cleavage. Potency, µM (highest dose often 130 µM), for inactives: at the highest dose activity change, negative = inhibition, hits mostly inhibitors. 0.28% of 350,000 active. AID 485290; also: % is scaled to controls: 0 for no effect and ±100 for the full control effect; nearly all actives have a fitted effect of over 40% in size
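Compounds were preincubated with Tdp1 (1 nM final) for 15 min at room temperature before substrate (15 nM final) started a 5 min reaction; beads (10 ug/ml final) were then added for 10 min before AlphaScreen detection.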
APE1 inh – inhibitors of human APE1 endonuclease; P27695; recombinant APE1, TAMRA/BHQ-2 abasic DNA cleavage fluorescence; Potency, µM (doses to about 65.8 µM), without a hit: at the highest dose activity change, negative = inhibition, actives largely listed as inhibitors; 0.35% of 350,000 active;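 also: plate controls were vehicle for no effect and reference inhibitor for full effect; nearly all actives have a fitted effect of over 55% in size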
Target sequence (P27695 whole entry, looked up): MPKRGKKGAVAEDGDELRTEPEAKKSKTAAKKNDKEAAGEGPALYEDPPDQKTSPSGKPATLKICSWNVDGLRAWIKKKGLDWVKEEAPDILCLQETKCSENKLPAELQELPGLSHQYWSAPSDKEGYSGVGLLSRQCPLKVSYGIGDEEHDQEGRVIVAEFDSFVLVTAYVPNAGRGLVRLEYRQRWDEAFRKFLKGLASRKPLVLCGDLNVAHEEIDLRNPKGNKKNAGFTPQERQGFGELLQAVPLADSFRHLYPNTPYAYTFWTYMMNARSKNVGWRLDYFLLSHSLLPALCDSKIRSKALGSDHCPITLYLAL
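0.75 nM APE1 + cpd, 15 min RT; start w/ 50 nM TAMRA/BHQ-2 THF-abasic dsDNA; kinetic fluor 525/598 nm ×3 reads @60 s; Δ(read3−read1); normalized to DMSO and NSC13755 control wells.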
BLM helicase inh – blocks DNA unwinding by human BLM helicase | recombinant BLM DNA unwinding, fluorescence dequenching | 0.2% of 350,000 active | Potency, µM (top dose mostly 56.1 µM), without a hit: top-dose activity change, negative = inhibition, usual class: inhibitors | P54132;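 also: plate controls were vehicle for no effect and no enzyme for full effect; nearly all actives have a fitted effect of over 35% in size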
RECQ1 inh-1 – RECQ1 (human) helicase inhibition; RECQ1 DNA unwinding, red fluorescence kinetic read; Potency, µM (titrated, usually from 57.3 µM), without a hit: at the highest dose activity, negative = inhibition, actives largely listed as inhibitors; 0.54% of 240,000 active;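 also: plate controls were vehicle for no effect and no enzyme for full effect; nearly all actives have a fitted effect of over 30% in size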
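50 nM RECQ1T1 preincubated 15 min with compound in Tris pH 8.0 buffer with MgCl2, DTT, Tween-20 and 2.5 ug/ml poly(dI-dC); started with 200 nM TAMRA/BHQ-2 forked duplex and 2 mM ATP. Unwinding read as fluorescence (525/598 nm), two reads 2 h apart.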
L3MBTL1 inh-1 – inhibitors of human L3MBTL1; Q9Y468; AlphaScreen L3MBTL1–H3K9me1 peptide binding; Potency, µM (series often up to 57.1 µM), for inactives: at the highest dose activity, negative = inhibition, actives largely listed as inhibitors; 0.66% of 230,000 active; also: % is scaled to controls: 0 for no effect and ±100 for the full control effect; nearly all actives have a fitted effect of over 60% in size
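Read-out is AlphaScreen signal from streptavidin donor and nickel chelate acceptor beads (10 ug/mL final each) bridging L3MBTL1 (50 nM) and biotinylated K9-monomethylated H3(1-15) peptide (75 nM), after 30 min compound exposure at room temperature.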
RECQ1 inh conf – confirmation of human RECQ1 helicase inhibitors; shares compounds with RECQ1 inh-1; RECQ1 helicase DNA unwinding, fluorescence; Potency, µM (doses to about 229 µM), for inactives: top-dose activity change, negative = inhibition, most hits filed as inhibitors; 28% of 610 active; AID 2708; also: % is scaled to controls: 0 for no effect and ±100 for the full control effect; nearly all actives have a fitted effect of over 45% in size
RECQ1 ADP FP – ADP displacement flagged in RECQ1 inhibitor counter-screen | shares compounds with RECQ1 inh-1 | ADP fluorescence polarization displacement counterscreen | Potency, µM (top dose mostly 228 µM), without a hit: at the highest dose activity change, negative = inhibition, hits mostly inhibitors | 27% of 530 active | AID 2711; also: % is scaled to controls: 0 for no effect and ±100 for the full control effect; nearly all actives have a fitted effect of over 45% in size
RECQ1 inh-2 – confirmation of human RECQ1 helicase inhibitors; AID 504841; Potency, µM (titrated, usually from 119 µM), without a hit: at the highest dose activity, negative = inhibition, usual class: inhibitors; shares compounds with RECQ1 inh-1; recombinant RECQ1 DNA unwinding, red fluorescence; 15% of 1,100 active; also: % is scaled to controls: 0 for no effect and ±100 for the full control effect; nearly all actives have a fitted effect of over 50% in size
L3MBTL1 inh-2 – validation of human L3MBTL1 methyl-lysine binding inhibitors; AID 540279; 91% of 500 active; shares compounds with L3MBTL1 inh-1; Potency, µM, most hits filed as inhibitors; L3MBTL1 methyl-lysine binding inhibition, biochemical qHTS; also: nearly all actives have a fitted effect of over 70% in size
L3MBTL1 ctr – AlphaScreen signal inhibition, L3MBTL1 hit counter-screen. AlphaScreen counterscreen, signal inhibition. 500 tested, under 10 active. shares compounds with L3MBTL1 inh-1. Potency, µM (doses to about 57.1 µM), inactives show top-dose activity change, negative = inhibition, hits mostly inhibitors; also: 0% is about no effect
Starred values were filed as active, the others as inactive; i = inactive; ? = inconclusive; nt = no result given; ! = a repeat was not active; [ ] = dose if it differs, or a comment. Only a selection was taken, and hits are over-represented in it overall. Unless noted, calls follow the shape of the dose curve; as a rule, active = well fitted curve in the direction sought with a large enough effect; inconclusive = small, poorly fitted or top-dose-only effect, or another doubt; inactive = no such curve, though single readings can be large; an effect the other way counts as inactive or inconclusive. Potency is read from the fitted curve at half-maximal effect.

SMILES	KDM4E inh	TDP1 block	APE1 inh	BLM helicase inh	RECQ1 inh-1	L3MBTL1 inh-1	RECQ1 inh-2	others
CN(C)S(=O)(=O)c1cccc(C(=O)NC(=S)N(CCC#N)Cc2cccnc2)c1	?	8%	-2%	0%	-18%	nt	nt
Nc1nc(Nc2ccc(Cl)cc2)nc(NCc2ccco2)c1[N+](=O)[O-]	-1%	7%	16%	?	16µM*	-9%	79µM*	RECQ1 inh conf=32µM*;RECQ1 ADP FP=10%[91.9 µM]
O=c1cc(-c2ccccc2)c2c([nH]1)CCCC2	-13%	6%	-6%	-8%	4%	-2%	nt
CC(C)c1ccc(NC(=O)c2ccc(=O)n(Cc3ccccc3)c2)cc1	nt	5%	nt	-8%	nt	nt	nt
CC[C@H](C)[C@H](NC(=O)[C@H](CCC(=O)O)NC(=O)CNC(=O)[C@@H](NC(=O)[C@H](CCC(=O)O)NC(=O)[C@H](CCC(=O)O)NC(=O)[C@H](CC(C)C)NC(=O)CNC(=O)[C@@H]1CCCN1C(=O)[C@H](CCC(=O)O)NC(=O)[C@@H](N)[C@@H](C)O)C(C)C)C(=O)N[C@@H](CCC(=O)O)C(=O)N[C@@H](CCC(N)=O)C(=O)N[C@@H](CCCCN)C(=O)N[C@@H](CCC(N)=O)C(=O)N[C@@H](CC(C)C)C(=O)N[C@@H](CCC(N)=O)C(=O)O	nt	24%	2%	1%	-15%	nt	nt
COC(=O)c1ccc(N/N=C/c2cc([N+](=O)[O-])cc(OC)c2O)cc1	-1%	6%	-1%	-4%	i	-15%	nt
CCOC(=O)C(=CNc1ccc(-c2ccco2)c(Cl)c1)C(=O)OCC	?	0%	-3%	-13%	?	-18%	-27%
Oc1ccc(CNc2cccc(F)c2)c2cccnc12	nt	1%	nt	nt	nt	nt	nt
Cc1nnc(N=c2ssnc2Cl)o1	nt	-4%	-6%	nt	nt	-4%	nt
CN(Cc1ccco1)S(=O)(=O)c1ccc2c(c1)CCN2C(=O)CCC(=O)O	2%	-3%	5%	1%	-6%	6%	nt	RECQ1 inh conf=3%;RECQ1 ADP FP=0%
O=S(=O)(c1ccc2nc(-c3ccco3)c(-c3ccco3)nc2c1)N1CCOCC1	?	1%	?	14µM*	32µM*	-88%	15%
O=C1CCCC2=C1C1(CCS(=O)(=O)C1)N=C(Nc1nc3ccccc3o1)N2 (centres undefined)	nt	-8%	nt	nt	nt	nt	nt
COc1ccc(OC)c(-c2c3cc(O)c(=O)cc-3oc3cc(O)c(O)cc23)c1	11µM*	9%	32µM*	28µM*	35µM*	0.79µM*	40µM*
Cc1ccc(/C=C2\C(=N)N3N=C(CC(=O)N4CCCCC4)SC3=NC2=O)cc1	nt	5%	41%	-1%	nt	nt	nt
CCc1nn(CC(=O)NCc2cccc(OC)c2OC)c(=O)c2cc3occc3n12	nt	-3%	nt	-4%	nt	nt	nt
COc1cccc(NC(=O)CN2C(=O)C3(SCC(=O)N3c3cc(C)cc(C)c3)c3ccccc32)c1 (centres undefined)	nt	-2%	nt	-8%	nt	nt	nt
CC12C=C(/C=C/c3ccc(Br)cc3)C(C)(C1)C(c1ccc(Br)cc1)CC2=O (centres undefined)	nt	7%[21 µM]	19%[12.4 µM]	2%[12.4 µM]	7%[11.5 µM]	nt	nt
O=[N+]([O-])c1cc(F)c2cccnc2c1O	87%	11%	-5%	?	?	13µM*	20%	L3MBTL1 inh-2=6*;L3MBTL1 ctr=-60%
CN=c1scc(C)n1/N=C/c1cc(Br)c(O)c(OC)c1	-9%	-4%	0%	-7%	i	-6%	nt
COc1ccc(NC(=O)Cn2ccn(Cc3ccccc3)c(=O)c2=O)cc1Cl	nt	-4%	nt	-12%	nt	nt	nt
O=C(NC(NC(=S)Nc1ccc(F)c([N+](=O)[O-])c1)C(Cl)(Cl)Cl)C(c1ccccc1)c1ccccc1 (centres undefined)	nt	17%	-7%	-10%	-3%	nt	nt
CCCCNC(=O)c1onc(CSc2cccc3ccccc23)c1C(=O)O	4%	3%	1%	-3%	6%	12%	nt	RECQ1 inh conf=?;RECQ1 ADP FP=-4%
COc1ccc(OC)c(-c2nnc3n2N=C(c2ccc(OC)c(O[C@H]4CCOC4)c2)CS3)c1	nt	nt	-5%	nt	nt	nt	nt
COc1ccc(Sc2ccc(/C=C3\C(=O)NN(c4ccccc4)C3=O)o2)cc1	-12%	8%	-7%	-21%	10µM*	28µM*	nt	RECQ1 inh conf=-14%[114 µM];L3MBTL1 inh-2=21*;L3MBTL1 ctr=?
COC(=O)C1=CC(C(=O)c2cccs2)=NN(c2ccc(OC)cc2)C1C(=O)OC (centres undefined)	1%	11%	-5%	-12%	?	?	79µM*
SMILES	KDM4E inh	TDP1 block	APE1 inh	BLM helicase inh	RECQ1 inh-1	L3MBTL1 inh-1	RECQ1 inh-2	others
O=C(O)c1cc(-c2ccco2)nc2ccc(Br)cc12	?	8%	13µM*	-12%	3.2µM*!	4.5µM*	?	RECQ1 inh conf=45µM*;RECQ1 ADP FP=?;L3MBTL1 inh-2=2.4*;L3MBTL1 ctr=1%
CC[C@]1(O)C[C@H]2CN(CCc3c([nH]c4ccccc34)[C@@](C(=O)OC)(c3cc4c(cc3OC)N(C=O)[C@H]3[C@@](O)(C(=O)OC)[C@H](OC(C)=O)[C@]5(CC)C=CCN6CC[C@]43[C@@H]65)C2)C1	nt	2%	nt	3%	nt	nt	nt
Cc1cccc(Nc2ncccc2C(=O)O)c1C	-19%	3%	2%	1%	7%	5%	nt
Cn1c(CNC(=O)c2ccco2)nnc1SCC(=O)N1c2ccccc2Sc2ccccc21	3%	5%	-7%	-2%	3%	nt	nt	RECQ1 inh conf=-1%;RECQ1 ADP FP=14%
COC(=O)\C(C(C)=O)=C(/C=C/C=C/N(C)C)N(C)C	-21%	22µM*	?	3%	-16%	14µM*	nt	L3MBTL1 inh-2=6.7*;L3MBTL1 ctr=19%
Nc1ccc(F)cc1F	nt	15%	-4%	nt	1%	nt	nt
O=C(/C=C/c1ccco1)N(c1ccccn1)c1ccccn1	?	nt	?	?	?	4µM*	45µM*	L3MBTL1 inh-2=2.7*;L3MBTL1 ctr=-2%
Nc1nc(SCc2ccc([N+](=O)[O-])cc2)c2ncn([C@@H]3O[C@H](CO)[C@H](O)[C@H]3O)c2n1	-1%	7%	1%	nt	42%	nt	nt
Cc1nc(NC(=O)c2ccco2)sc1-c1csc(Nc2ccc(Cl)cc2Cl)n1	?	-2%	-4%	-24%	-23%	0%	nt
